For nine sequences, binding signal results are on record in publication PMC7862700, “An all-to-all approach to the identification of sequence-specific readers for epigenetic DNA modifications on cytosine”.

Common to all, as to assay: DAPPL (digital affinity profiling via proximity ligation, sequencing); 10 mM Tris-HCl pH 7.5, 50 mM NaCl, 1 mM DTT, 4% glycerol, room temperature, 30 min; GST-TFs on glutathione beads, 16-mer random dsDNA library, 0.1% formaldehyde crosslink after washing; high values mean tight binding
Common to all, as to details: protein: recombinant; tags: N-terminal GST; dsDNA, one strand shown

Assay [1] deals with T1, ERF (Homo sapiens, UniProt P50548 1-548).
T1 sequence: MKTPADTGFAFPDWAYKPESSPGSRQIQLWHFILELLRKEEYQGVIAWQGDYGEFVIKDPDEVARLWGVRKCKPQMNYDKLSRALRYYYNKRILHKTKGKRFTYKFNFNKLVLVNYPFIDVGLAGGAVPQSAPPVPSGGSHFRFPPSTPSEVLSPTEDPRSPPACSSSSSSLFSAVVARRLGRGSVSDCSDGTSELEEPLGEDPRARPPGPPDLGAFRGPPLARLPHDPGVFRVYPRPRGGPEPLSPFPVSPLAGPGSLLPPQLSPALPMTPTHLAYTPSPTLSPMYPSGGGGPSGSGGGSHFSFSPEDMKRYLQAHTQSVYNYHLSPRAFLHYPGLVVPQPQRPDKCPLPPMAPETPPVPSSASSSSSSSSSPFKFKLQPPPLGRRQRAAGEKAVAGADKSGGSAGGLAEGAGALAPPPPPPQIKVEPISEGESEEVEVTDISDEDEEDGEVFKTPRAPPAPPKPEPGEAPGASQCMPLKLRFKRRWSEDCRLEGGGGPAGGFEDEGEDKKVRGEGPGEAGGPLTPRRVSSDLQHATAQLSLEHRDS
Summed up:
(§1)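 Beads coated with glutathione captured GST-fused human transcription factors that had been expressed in yeast, and the factors were then given DNA barcodes and pooled with a tag-only sample. The pools were incubated with 200 nmole of a random double-stranded 16-mer DNA library in Tris/NaCl/DTT/glycerol buffer for 30 min at room temperature, washed, crosslinked with 0.1% formaldehyde and proximity-ligated with BsaI/T4 ligase at 37 °C for 1 h. PCR amplification and Illumina NextSeq500 sequencing came last. Binding signal is each hexamer's read frequency for a factor divided by its frequency for the tag-only sample.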

The target of assay [2] is T2, ETV3L (Homo sapiens, UniProt Q6ZN32 1-361).
T2 sequence: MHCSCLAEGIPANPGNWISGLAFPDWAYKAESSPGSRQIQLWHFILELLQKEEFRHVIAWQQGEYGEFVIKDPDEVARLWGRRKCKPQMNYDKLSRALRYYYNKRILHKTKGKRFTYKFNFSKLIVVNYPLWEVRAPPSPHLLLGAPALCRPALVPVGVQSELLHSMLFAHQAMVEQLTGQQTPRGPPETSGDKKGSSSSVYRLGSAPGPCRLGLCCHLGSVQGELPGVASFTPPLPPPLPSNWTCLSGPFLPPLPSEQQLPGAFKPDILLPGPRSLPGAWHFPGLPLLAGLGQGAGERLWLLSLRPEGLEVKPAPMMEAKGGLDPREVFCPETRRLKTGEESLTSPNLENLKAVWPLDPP
Summed up: as §1

Assay [3] deals with T3, ETS2 (Homo sapiens, UniProt P15036 1-469).
T3 sequence: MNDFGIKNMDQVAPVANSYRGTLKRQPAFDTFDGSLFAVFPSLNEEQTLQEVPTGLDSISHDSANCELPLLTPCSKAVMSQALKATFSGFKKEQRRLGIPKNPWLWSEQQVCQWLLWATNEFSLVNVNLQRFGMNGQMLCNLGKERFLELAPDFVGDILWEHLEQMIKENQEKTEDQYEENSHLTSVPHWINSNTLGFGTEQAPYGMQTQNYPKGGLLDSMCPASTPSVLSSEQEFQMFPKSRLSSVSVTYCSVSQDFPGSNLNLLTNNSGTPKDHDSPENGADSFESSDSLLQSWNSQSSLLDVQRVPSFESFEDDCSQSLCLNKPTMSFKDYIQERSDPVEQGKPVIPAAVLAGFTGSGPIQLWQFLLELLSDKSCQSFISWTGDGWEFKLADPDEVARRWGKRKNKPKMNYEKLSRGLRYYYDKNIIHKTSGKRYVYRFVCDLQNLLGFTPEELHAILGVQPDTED
An outline of the steps: as §1

In assay [4] the target is T4, SPDEF (Homo sapiens, UniProt O95238 1-335).
T4 sequence: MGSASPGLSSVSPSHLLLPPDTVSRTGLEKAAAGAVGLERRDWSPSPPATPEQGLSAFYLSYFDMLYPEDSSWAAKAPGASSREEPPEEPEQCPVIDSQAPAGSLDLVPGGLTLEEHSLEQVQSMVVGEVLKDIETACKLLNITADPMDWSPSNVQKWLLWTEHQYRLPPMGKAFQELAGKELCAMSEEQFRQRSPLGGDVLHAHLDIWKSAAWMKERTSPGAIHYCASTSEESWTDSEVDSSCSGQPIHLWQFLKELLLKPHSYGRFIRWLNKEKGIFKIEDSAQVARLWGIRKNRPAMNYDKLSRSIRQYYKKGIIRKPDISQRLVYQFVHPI
Summed up: as §1

Assay [5] deals with T5, ETV7 (Homo sapiens, UniProt Q9Y603 1-341).
T5 sequence: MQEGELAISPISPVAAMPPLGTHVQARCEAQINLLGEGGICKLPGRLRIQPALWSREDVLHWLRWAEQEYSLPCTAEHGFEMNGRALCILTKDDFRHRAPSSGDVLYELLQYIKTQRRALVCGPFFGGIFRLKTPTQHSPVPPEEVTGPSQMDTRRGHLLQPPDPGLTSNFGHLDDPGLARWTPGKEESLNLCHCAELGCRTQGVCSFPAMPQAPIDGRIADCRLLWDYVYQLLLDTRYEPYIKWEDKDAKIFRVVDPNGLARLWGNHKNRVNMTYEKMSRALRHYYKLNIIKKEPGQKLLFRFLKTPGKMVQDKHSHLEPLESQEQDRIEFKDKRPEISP
An outline of the steps:
as §1

The target of assay [6] is T6, ELF5 (Homo sapiens, UniProt Q9UKW6-2 1-255).
T6 sequence: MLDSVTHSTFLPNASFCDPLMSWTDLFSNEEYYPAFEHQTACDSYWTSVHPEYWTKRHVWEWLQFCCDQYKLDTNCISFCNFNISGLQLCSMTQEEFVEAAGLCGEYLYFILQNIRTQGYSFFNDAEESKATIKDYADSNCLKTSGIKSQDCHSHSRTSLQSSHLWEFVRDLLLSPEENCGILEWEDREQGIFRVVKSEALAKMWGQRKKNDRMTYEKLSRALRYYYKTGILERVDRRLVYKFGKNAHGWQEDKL
Summed up: as §1

The target in assay [7] is T7, ETV3 (Homo sapiens, UniProt P41162-2 1-143).
T7 sequence: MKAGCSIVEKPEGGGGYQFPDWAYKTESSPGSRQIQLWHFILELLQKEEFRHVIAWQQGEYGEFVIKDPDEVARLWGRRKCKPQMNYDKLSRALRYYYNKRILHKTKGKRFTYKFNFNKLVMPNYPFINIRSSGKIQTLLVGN
Summed up:
as §1

Assay [8] has as its target ETV6 (Homo sapiens, UniProt P41212 1-452). An outline of the steps: as §1

Chain of ETV6 (P41212 whole entry): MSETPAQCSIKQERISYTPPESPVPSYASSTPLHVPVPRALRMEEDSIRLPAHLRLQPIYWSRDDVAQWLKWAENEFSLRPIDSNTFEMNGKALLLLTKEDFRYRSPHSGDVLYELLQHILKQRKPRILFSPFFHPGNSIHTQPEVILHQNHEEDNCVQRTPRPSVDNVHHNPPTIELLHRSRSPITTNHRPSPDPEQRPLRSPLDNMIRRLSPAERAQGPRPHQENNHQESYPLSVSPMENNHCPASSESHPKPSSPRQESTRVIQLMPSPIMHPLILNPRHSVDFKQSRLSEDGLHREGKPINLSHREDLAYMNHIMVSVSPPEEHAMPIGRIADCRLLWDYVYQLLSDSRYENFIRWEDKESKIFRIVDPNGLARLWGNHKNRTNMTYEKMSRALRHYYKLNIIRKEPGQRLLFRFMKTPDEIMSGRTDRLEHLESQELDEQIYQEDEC

For CCGGTT, the binding signal in assay [1] was 1.82 fold enrichment (6-mer frequency, TF over GST control); in assay [2], 1.94 fold enrichment (6-mer frequency, TF over GST control); in assay [3] it was 1.96 fold enrichment (6-mer frequency, TF over GST control); in assay [4] it was 2.99 fold enrichment (6-mer frequency, TF over GST control); in assay [5], 1.77 fold enrichment (6-mer frequency, TF over GST control); in assay [6] it was 2.37 fold enrichment (6-mer frequency, TF over GST control). In addition, the binding signal is 2.05 fold enrichment (6-mer frequency, TF over GST control) in assay [7] and 2.19 fold enrichment (6-mer frequency, TF over GST control) in assay [8].

As for CTTTAC, the binding signal in assay [1] is 1.3 fold enrichment (6-mer frequency, TF over GST control); in assay [2] it was 1.46 fold enrichment (6-mer frequency, TF over GST control); in assay [3], 1.36 fold enrichment (6-mer frequency, TF over GST control); in assay [4] it was 1.35 fold enrichment (6-mer frequency, TF over GST control); in assay [5], 1.38 fold enrichment (6-mer frequency, TF over GST control); in assay [6], 1.35 fold enrichment (6-mer frequency, TF over GST control). Moreover, the binding signal in assay [7] is 1.39 fold enrichment (6-mer frequency, TF over GST control); in assay [8] it was 1.41 fold enrichment (6-mer frequency, TF over GST control).

As for GCGTCC, the binding signal in assay [1] was 1.32 fold enrichment (6-mer frequency, TF over GST control); in assay [2], 1.24 fold enrichment (6-mer frequency, TF over GST control); in assay [3], 1.18 fold enrichment (6-mer frequency, TF over GST control); in assay [4], 1.56 fold enrichment (6-mer frequency, TF over GST control); in assay [5] it was 1.17 fold enrichment (6-mer frequency, TF over GST control); in assay [6], 1.25 fold enrichment (6-mer frequency, TF over GST control). In addition, the binding signal in assay [7] was 1.24 fold enrichment (6-mer frequency, TF over GST control); in assay [8] it was 1.19 fold enrichment (6-mer frequency, TF over GST control).

With TCCCAA, the binding signal is 1.34 fold enrichment (6-mer frequency, TF over GST control) in assay [1]; 1.23 fold enrichment (6-mer frequency, TF over GST control) in assay [2]; 1.12 fold enrichment (6-mer frequency, TF over GST control) in assay [3]; 1.18 fold enrichment (6-mer frequency, TF over GST control) in assay [4]; 1.11 fold enrichment (6-mer frequency, TF over GST control) in assay [5]; 1.21 fold enrichment (6-mer frequency, TF over GST control) in assay [6]. Further, the binding signal was 1.16 fold enrichment (6-mer frequency, TF over GST control) in assay [7] and 1.23 fold enrichment (6-mer frequency, TF over GST control) in assay [8].

As to CCTCGG, the binding signal was 1.23 fold enrichment (6-mer frequency, TF over GST control) in assay [1]; 1.23 fold enrichment (6-mer frequency, TF over GST control) in assay [2]; 1.23 fold enrichment (6-mer frequency, TF over GST control) in assay [3]; 1.04 fold enrichment (6-mer frequency, TF over GST control) in assay [4]; 1.11 fold enrichment (6-mer frequency, TF over GST control) in assay [5]; 1.2 fold enrichment (6-mer frequency, TF over GST control) in assay [6]. In addition, the binding signal in assay [7] is 1.05 fold enrichment (6-mer frequency, TF over GST control); in assay [8], 1.24 fold enrichment (6-mer frequency, TF over GST control).

Regarding TACGGA, the binding signal in assay [1] was 1.28 fold enrichment (6-mer frequency, TF over GST control); in assay [2] it was 1.34 fold enrichment (6-mer frequency, TF over GST control); in assay [3] it was 1.38 fold enrichment (6-mer frequency, TF over GST control); in assay [4], 1.47 fold enrichment (6-mer frequency, TF over GST control); in assay [5] it was 1.18 fold enrichment (6-mer frequency, TF over GST control); in assay [6], 1.51 fold enrichment (6-mer frequency, TF over GST control). Further, the binding signal in assay [7] was 1.43 fold enrichment (6-mer frequency, TF over GST control); in assay [8], 1.39 fold enrichment (6-mer frequency, TF over GST control).

In the case of GTATGC, the binding signal is 1.05 fold enrichment (6-mer frequency, TF over GST control) in assay [1]; 1.23 fold enrichment (6-mer frequency, TF over GST control) in assay [2]; 1.24 fold enrichment (6-mer frequency, TF over GST control) in assay [3]; 1.18 fold enrichment (6-mer frequency, TF over GST control) in assay [4]; 1.27 fold enrichment (6-mer frequency, TF over GST control) in assay [5]; 1.11 fold enrichment (6-mer frequency, TF over GST control) in assay [6]. In addition, the binding signal in assay [7] is 1.24 fold enrichment (6-mer frequency, TF over GST control); in assay [8], 1.09 fold enrichment (6-mer frequency, TF over GST control).

With ACCCGA, the binding signal was 1.22 fold enrichment (6-mer frequency, TF over GST control) in assay [1]; 1.05 fold enrichment (6-mer frequency, TF over GST control) in assay [2]; 1.07 fold enrichment (6-mer frequency, TF over GST control) in assay [3]; 1.03 fold enrichment (6-mer frequency, TF over GST control) in assay [4]; 1.11 fold enrichment (6-mer frequency, TF over GST control) in assay [5]; 1.01 fold enrichment (6-mer frequency, TF over GST control) in assay [6]. Further, the binding signal in assay [7] is 1.05 fold enrichment (6-mer frequency, TF over GST control); in assay [8], 1.04 fold enrichment (6-mer frequency, TF over GST control).

For TTATAG, the binding signal in assay [1] is 1.24 fold enrichment (6-mer frequency, TF over GST control); in assay [2] it was 1.28 fold enrichment (6-mer frequency, TF over GST control); in assay [3] it was 1.33 fold enrichment (6-mer frequency, TF over GST control); in assay [4] it was 1.19 fold enrichment (6-mer frequency, TF over GST control); in assay [5], 1.24 fold enrichment (6-mer frequency, TF over GST control); in assay [6], 1.15 fold enrichment (6-mer frequency, TF over GST control). Further, the binding signal in assay [8] is 1.16 fold enrichment (6-mer frequency, TF over GST control).
